The record followed here is PubChem BioAssay (NCI).

About 83,000 compounds went through this panel and 20% of them were active in at least one assay; those are over-represented in the sample as a whole.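 Note: values are percent growth. 100 is the growth of untreated cells, values between 100 and 0 indicate rising inhibition; between -100 and 0 indicates cell death.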 Values without a mark were called inactive. Activity calls are given as the source filed them. The calls were made as follows: active = growth percent below 10; inactive = the rest.

Holding throughout (experiment): NCI-60 one-dose screen, 48 h (100 = growth as untreated, 0 = no growth, -100 = all killed)
What all share (conditions): 10 µM

For experiment [1], the system named is DU-145 prostate.
Experiment [2] relates to K-562 leukemia.
Experiment [3] deals with MALME-3M melanoma.
In experiment [4] the test system is MDA-MB-231 breast.
The subject of experiment [5] is RXF 393 renal.
Experiment [6] concerns SF-268 CNS.
Experiment [7] concerns SF-295 CNS.
Experiment [8] concerns SF-539 CNS.
Experiment [9] relates to UACC-257 melanoma.
Experiment [10] relates to M14 melanoma.

Regarding `Cc1cc(C)c2c(Nc3ncnc4c3sc3nc(C)cc(C)c34)n[nH]c2n1`, the growth in experiment [1] is 113%; in [2], 93.2%; in experiment [3], 94.2%; in experiment [4] it was 99.4%; in experiment [5] it was 97.6%; in experiment [6] it was 103%. In addition, the growth in experiment [7] was 91.3%; in [8] it was 100%; in experiment [9], 100%; in experiment [10], 99%.

With `CC(C)c1[nH]nc2c(NCc3ccc(-c4ccccn4)cc3)nc(SCCN(C)C)nc12`, the growth in [1] is 11.4%; in experiment [2] it was 5.19% (active); in experiment [3], -52.2% (active); in [4], 1.25% (active); in experiment [5], -69.1% (active); in experiment [6], 6.37% (active). Further, the growth in [7] was 2.15% (active); in experiment [8], -43.5% (active); in [9], -4.44% (active); in experiment [10] it was -32.9% (active).

`COc1ccc(C2C=C(c3ccc(OC)c(OC)c3)N=C3SC=CN32)c(Br)c1` (stereo not given): the growth was 82.7% in experiment [1]; 8.77% (active) in experiment [2]; 88.7% in experiment [3]; 78% in experiment [4]; 98.5% in experiment [5]; 90.4% in [6]. For the same molecule, the growth in [7] is 74.9%; in experiment [8], 87.1%; in [9], 97.3%; in experiment [10] it was 55.9%.

For the molecule `C#Cc1ccc(-n2c(/C=C/c3cc(OC)c(OC)c(OC)c3)nc3ncccc3c2=O)cc1`, the growth is 45.3% in experiment [1]; 25.6% in [2]; 50% in experiment [3]; 58.6% in experiment [4]; 36.4% in experiment [5]; 63.3% in experiment [6]. Moreover, the growth is 38% in experiment [7], 78.8% in experiment [8], 53.8% in experiment [9] and 71.9% in experiment [10].

As for `CCCc1c(C)nc2scc(-c3ccc(Cl)cc3)n2c1=O`, the growth was 105% in experiment [1]; 99.3% in [2]; 116% in [3]; 109% in experiment [4]; 92.7% in experiment [5]; 98.3% in experiment [6]. Further, the growth in experiment [7] was 105%; in experiment [8], 101%; in [9], 110%; in [10] it was 107%.

As for `Nc1nsc(C(=O)c2ccc(O)cc2)n1`, the growth in experiment [1] was 105%; in experiment [2], 107%; in experiment [3], 109%; in [4], 90.4%; in [5] it was 120%; in experiment [6], 101%. Also, the growth was 99.4% in [7], 92.9% in experiment [8], 87% in [9] and 105% in [10].

On to `CCC1(C)OC(=O)NC1=O` (stereo not given), for which the growth in experiment [1] is 111%; in experiment [2] it was 91.7%; in experiment [3], 106%; in [4], 109%; in experiment [5] it was 121%; in experiment [6], 103%. For the same molecule, the growth was 103% in [7], 99.1% in [8], 90.9% in experiment [9] and 97.2% in experiment [10].

`O=C(N/N=C\c1cc(Cl)ccc1O)c1ccncc1`: the growth in experiment [1] was 48.3%; in experiment [2] it was 39.1%; in experiment [3], 80%; in experiment [4], 56%; in [5], 57.4%; in experiment [6], 37.5%. In addition, the growth in [7] was 77.2%; in [8] it was 63.6%; in [9], 53.7%; in experiment [10], 47.6%.

As to `COc1cc(OC)cc(-c2ccc(-c3ccc(C(=N)N)cn3)o2)c1`, the growth in [1] was 21.6%; in experiment [2], -59.9% (active); in experiment [3], -79.9% (active); in experiment [4], -83.2% (active); in [5] it was -69.9% (active); in [6] it was -20.3% (active). For the same molecule, the growth in experiment [7] is -70.5% (active); in [8] it was -69.1% (active); in [9], -80.6% (active); in experiment [10], -77.9% (active).

As to `N#Cc1ncc(-c2cc(F)ccc2F)c(NC2CCCCCC2)n1`, the growth in experiment [1] was 97.8%; in experiment [2], 90.2%; in experiment [3] it was 114%; in [4], 60.7%; in experiment [5], 82.8%; in [6] it was 60%. Moreover, the growth was 69.1% in experiment [7], 79.7% in experiment [8], 81.8% in [9] and 104% in [10].

On to `CCc1cc2n(n1)-c1ncc(C(=O)OC)cc1Oc1ccccc1-2`, for which the growth was 111% in [1]; 102% in [2]; 120% in experiment [3]; 102% in experiment [4]; 114% in [5]; 103% in [6]. Further, the growth in [7] was 101%; in experiment [8] it was 97.9%; in [9], 104%; in [10], 108%.

With `CC(C)OCc1cc(CN2CCN(c3cccc(Cl)c3)CC2)c(O)c2ncccc12`, the growth was 11.8% in experiment [1]; 3.38% (active) in experiment [2]; -40.6% (active) in experiment [3]; -41.9% (active) in [4]; -14.9% (active) in experiment [5]; 5.89% (active) in experiment [6]. Besides, the growth is -71.8% (active) in [7], -6.98% (active) in experiment [8], -36.7% (active) in experiment [9] and -17% (active) in experiment [10].

For the molecule `CCN(CCCNC(=O)Cc1cc(=O)oc2cc(N(C)C)ccc12)CCNc1ccnc2cc(Cl)ccc12`, the growth in [1] is 109%; in [2], 0.722% (active); in experiment [3] it was 88.2%; in experiment [4] it was 78.7%; in experiment [5] it was 74.6%; in [6], 92.1%. Also, the growth in experiment [7] was 80.5%; in [8], 25.2%; in experiment [9], 41.9%; in [10], 11.5%.

`FC(F)(F)c1ccc(-c2nc(-c3nc4cc(Cl)c(Cl)cc4[nH]3)c3ccccn23)cc1`: the growth in experiment [1] was 58.6%; in [2], 79.8%; in experiment [3], 22.3%; in experiment [4], 29.6%; in experiment [5] it was 31.7%; in experiment [6] it was 44.9%. Moreover, the growth in experiment [7] is 71.2%; in experiment [8] it was 32.6%; in [9], 93.4%; in experiment [10], 79.6%.
